High-throughput results deposited in PubChem by National Center for Advancing Translational Sciences (NCATS).
AmpC no deterg – inhibitors of E. coli AmpC beta-lactamase without detergent; P00811; AmpC nitrocefin hydrolysis, absorbance 480 nm, 0.0001% Triton; Potency, µM (highest dose often 57.1 µM), for the others: at the highest dose activity change, negative = inhibition, actives largely listed as inhibitors; actives 0.52% (n = 330,000); AID 485341;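 note: plate controls were no compound for no effect and no enzyme for full effect; nearly all actives have a fitted effect of over 20% in size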
Target sequence (P00811 whole entry, looked up): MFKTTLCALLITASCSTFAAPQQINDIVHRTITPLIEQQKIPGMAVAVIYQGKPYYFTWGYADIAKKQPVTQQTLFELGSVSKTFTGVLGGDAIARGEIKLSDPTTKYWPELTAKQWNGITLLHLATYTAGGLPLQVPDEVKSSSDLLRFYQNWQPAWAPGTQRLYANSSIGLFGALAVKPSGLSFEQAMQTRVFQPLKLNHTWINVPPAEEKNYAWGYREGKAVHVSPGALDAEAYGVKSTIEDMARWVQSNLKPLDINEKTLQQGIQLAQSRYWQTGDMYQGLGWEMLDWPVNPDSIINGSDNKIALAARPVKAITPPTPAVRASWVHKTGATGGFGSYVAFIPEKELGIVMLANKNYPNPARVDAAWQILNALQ
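AmpC (5.3 nM in the dispensed reagent) in 20 mM phosphate pH 7.0 with 0.01% (detergent screen) or 0.0001% Triton X-100 was preincubated with compounds for 15 min at room temperature. Nitrocefin was then added from an 800 uM solution, and hydrolysis was followed at 480 nm.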
Sm TGR inh – S. mansoni TGR enzyme inhibition | Q962Y6 | purified TGR, DTNB reduction, TNB absorbance 405 nm | Potency, µM (titrated, usually from 114 µM), inactives show at the top dose activity change, negative = inhibition, usual class: inhibitors | actives 3% (n = 360,000) | AID 485364; note: % is set by controls: 0 for no effect and ±100 for the full control effect; nearly all actives have a fitted effect of over 60% in size
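First, TGR (20 nM dispensed) and NADPH were mixed with compound. Second, a 15 min room-temperature incubation followed. Third, further NADPH and then DTNB were added to start the reaction. Finally, TNB absorbance was monitored kinetically.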
RE007 growth inh – less growth of the S. pombe RE007 Vpr strain; Potency, µM (titrated, usually from 92.2 µM), for the others: at the highest dose activity change, negative = less growth, usual class: inhibitors; AID 651644; S. pombe RE007 Vpr strain, BacTiter-Glo ATP luminescence, 24 h; actives 0.21% (n = 360,000); active = well fitted falling curve with a large enough effect; inconclusive = small, poorly fitted or top-dose-only effect; inactive = no such curve, though single readings can be large or run the other way; note: % is set by controls: 0 for no effect and ±100 for the full control effect; nearly all actives have a fitted effect of over 50% in size
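Fission yeast RE007 carrying one integrated HIV-1 vpr copy, seeded at OD 0.01 in PMG+AL medium with 23 nL pinned compound. Grown 24 h at 30 degrees; viability read by BacTiter-Glo luminescence after 5 min.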
AmpC inh detg – blocks E. coli AmpC beta-lactamase in detergent assay. P00811. AmpC hydrolysis of nitrocefin, absorbance 480 nm, 0.01% Triton. Potency, µM (top dose mostly 114 µM), inactives show at the top dose activity change, negative = inhibition, hits mostly inhibitors. actives 0.041% (n = 370,000);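 note: 0% = no-compound wells and -100% = no-enzyme wells; nearly all actives have a fitted effect of over 25% in size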
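20 mM phosphate pH 7.0 + 0.01% (detergent screen) or 0.0001% Triton X-100; 5.3 nM AmpC reagent; cpd preinc 15 min RT; nitrocefin (800 uM stock) to start; A480 q20 s × 4 min; Activity was normalised to no-enzyme and no-compound control wells.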
TbPYK inhibitor – T. brucei pyruvate kinase inhibition. Q57TT1. TbPYK enzyme, Kinase-Glo Plus ATP luminescence, 45 min. Potency, µM (top dose mostly 76.8 µM), for inactives: at the highest dose activity, negative = inhibition, usual class: inhibitors. actives 0.12% (n = 410,000). AID 624173; note: % is set by controls: 0 for no effect and ±100 for the full control effect; nearly all actives have a fitted effect of over 50% in size
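Luminescent Kinase-Glo Plus end-point after 45 min room-temperature reaction of T. brucei pyruvate kinase started with 130 uM ADP (final). Buffer TEA 50 mM pH 7.2 with KCl, MgCl2, BSA, Tween-20; titration-based qHTS with fitted concentration-effect curves.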
SARS PLpro yeast – inhibitors of SARS-CoV papain-like protease in yeast; S. cerevisiae expressing SARS-CoV PLpro, growth rescue; Potency, µM (top dose mostly 32.9 µM), inactives show at the highest dose activity, positive = growth rescue, hits mostly activators; actives 0.19% (n = 330,000); AID 485353; calls by dose curve; note: 0% is about no effect; nearly all actives have a fitted effect of over 55% in size
* = called active by the depositor; ? = inconclusive; · = not tested or not shown; [ ] = another dose, or the depositor's remark. A selection: hits, their analogues and other compounds. The true share with any hit is near 3.3%. Unless noted, calls come from the whole dose curve; as a rule, active = well fitted curve in the direction sought with a large enough effect; inconclusive = small, poorly fitted or top-dose-only effect, or another doubt; inactive = no such curve, though single readings can be large; an effect the other way counts as inactive or inconclusive. Potency is the fitted concentration of half-maximal effect.

SMILES	AmpC no deterg	Sm TGR inh	RE007 growth inh	AmpC inh detg	TbPYK inhibitor	SARS PLpro yeast
CCc1ccc(NC(=O)Nc2nnc(N(C)C3CCCCC3)s2)cc1	·	-2%	·	-2%	-7%	·
CC1=C[C@@H](O)CC(C)(C)[C@@H]1/C=C/C(C)=C/C=C/C(C)=C/C=C/C=C(C)/C=C/C=C(C)/C=C/C1=C(C)C[C@H](O)CC1(C)C	·	·	·	·	4%	·
CC(C)(C)C(=O)NC(=S)Nc1ccc(S(=O)(=O)Nc2nccs2)cc1	-35%	?	-22%	-9%	-2%	0%
O=C1c2cccc3cccc(c23)C(=O)C1(O)O	·	·	4%	·	7.1µM*	·
O=C(CCCCCN1C(=O)c2cccc([N+](=O)[O-])c2C1=O)NCCc1ccccc1	·	·	-12%	·	-5%	·
Cc1cnc(NC(=O)c2cccs2)s1	-22%	-2%	2%	2%	-11%	-3%
Cc1ccc(S(=O)(=O)/N=C2/NC(=O)/C(=C/c3ccc(Br)o3)S2)cc1	-29%	22µM*	4%	?	-12%	-42%
O=C(/C=C/c1ccccn1)c1cc(Cl)cc(Cl)c1O	-30%	40µM*	-14%	2%	-1%	-3%
CCOc1ccc(NC(=O)Cn2nc(CC)n3c(cc4sccc43)c2=O)cc1	·	13%	·	19%	2%	·
CCN(CC)S(=O)(=O)c1cccc(NC(=O)COC(=O)/C=C/c2ccco2)c1	-26%	22µM*	-10%	-10%	-5%	4%
Oc1ccc2ccccc2c1N=Nc1ccccc1F	-18%	-24%	-15%	4%	0%	-2%
COc1ccc(NC(=O)CC2C(=O)N(c3ccc(OC)cc3)C(=O)N2C2CCCCC2)cc1 (stereo not given)	·	56µM*	·	9%	2%	·
CCC(CC)c1nnc(NC(=O)CS(=O)(=O)c2ccccc2)s1	-28%	6%	-12%	-10%	-12%	-6%
Cc1nnc(C)n1/N=C/c1ccc(O)cc1	-16%	-27%	16%	0%	1%	0%
COc1cccc(CN2CCNC(=O)C2CC(=O)N(C)C2CCCCC2)c1 (stereo not given)	81%	45µM*	-12%	-3%	-9%	?
N#CC(=C1CCCC1)c1nc(-c2ccccc2)cs1	-46%	?	-24%	1%	-2%	-2%
O=C1NNC(c2ccccc2)=N/C1=C\c1ccco1	25%	20µM*	2%	-1%	-5%	1%
Oc1ccc(CNc2ccc(F)cc2)c2cccnc12	-34%	?	?	?	-11%	12%
O=C(CSc1ccc(-c2ccco2)nn1)Nc1ccccc1F	-31%	14µM*	-4%	-2%	-34%	-2%
CCOc1ccc(OCC)c(NC(=O)Nc2ccc3c(c2)N(C)C(=O)CS3)c1	1.1µM*	7%	0%	?	-9%	-5%
Cc1ccccc1N(Cc1cc(=O)[nH]c2ccccc12)C(=O)CCl	-13%	14µM*	·	1%	·	9%
O=[N+]([O-])c1c(NCCCO)cc(N2CCCCCC2)c2nonc12	123%	11µM*	-7%	5%	6%	-1%
CCc1ccc(CNC(=O)c2ccc(CS(=O)(=O)Cc3cccc(C)c3)o2)cc1	·	8%	·	3%	-12%	·
O=C(Cn1c(=O)n(-c2ccccc2)c(=O)c2sc3ccccc3c21)NC1CCCC1	·	23%	·	5%	6%	·
O=C1SC(SCc2ccccc2)=N/C1=C\c1ccco1	·	?	-4%	0%	-13%	·
SMILES	AmpC no deterg	Sm TGR inh	RE007 growth inh	AmpC inh detg	TbPYK inhibitor	SARS PLpro yeast
CCCN1CCN(C(=O)Cn2ncc3c4ccccc4n(Cc4cccc(Cl)c4)c3c2=O)CC1	·	5%	·	22%	2%	·
O=C(Nc1ncc([N+](=O)[O-])s1)c1cccs1	-15%	-21%	28µM*	-12%	?	-36%
CC(=O)Nc1ccc(NC(=O)Nc2ccc3c(c2)N(C)C(=O)CS3)cc1	-48%	-14%	4%	2%	6%	0%
CSC1=NSC2=NC(=O)/C(=C/c3coc4ccccc4c3=O)C(=N)N12	-19%	-26%	40µM*	?	-11%	-66%
CCOc1ccc(N2C(=O)CC(N(Cc3ccco3)C(C)=O)C2=O)cc1 (stereo not given)	50%	50µM*	2%	-1%	0%	-1%
O=C(C(Cc1ccccc1)n1cccc1)N1CCc2ccccc21 (stereo not given)	-18%	35µM*	-10%	?	-2%	-16%
c1ccc(-c2nnnn2-c2ccccc2)cc1	0%	5%	0%	-10%	3%	3%
CCOC(=O)c1ccc(NC(=O)c2ccccc2[N+](=O)[O-])cc1	-25%	-4%	-7%	3%	1%	-21%
CO/N=C(\C(=O)N[C@@H]1C(=O)N2C(C(=O)[O-])=C(C[n+]3cccc4c3CCCC4)CS[C@H]12)c1csc(N)n1	·	·	·	·	-14%	·
CCOc1ccccc1N1C(=O)CC(Nc2ccc(N3CCOCC3)cc2)C1=O (stereo not given)	38%	18µM*	10%	-12%	0%	6%
CC1CCN(c2nc(Cl)nc(Nc3ccc([N+](=O)[O-])cc3)n2)CC1	10µM*	0%	5%	?	-5%	-104%
Cn1cnc(S(=O)(=O)N2CCCC(C(=O)NCc3ccc(Cl)cc3)C2)c1 (stereo not given)	·	-1%	·	2%	2%	·
CC(=O)SC1CC(=O)N(c2ccc(C(C)(C)C)cc2)C1=O (stereo not given)	6%	?	0%	-7%	-2%	-7%
COc1nn(-c2ccccc2)c(=O)c(Cl)c1Cl	-6%	22µM*	?	?	1%	-9%
O=C(c1ccc(Br)cc1)C(CN1CCOCC1)c1ccccc1 (stereo not given)	-26%	3.5µM*	?	-5%	-2%	-10%
COc1cc([C@@H]2c3cc4c(cc3[C@@H](O[C@@H]3O[C@H]5CO[C@H](C)O[C@H]5[C@H](O)[C@@H]3O)[C@H]3COC(=O)[C@H]23)OCO4)cc(OC)c1OP(=O)(O)O	·	·	·	·	6%	·
COc1cc(Nc2ncc3c(n2)CCN(Cc2cccc(C)c2)C3)cc(OC)c1	·	3%	·	24%	3%	·
CSc1nc(C)c(Oc2ccccc2)c(=O)n1C	-17%	-1%	1%	1%	1%	-1%
